Screening results (PubChem)
aSyn UTR act: Activators working through SNCA 5'UTR binding (MLPCN) | AID 1814 | hit rate 7.1% among 300,000 | alpha-synuclein 5'UTR reporter, activators screen | activity score, % (tested at 7.5 µM), hits read low; in the data active means activity score below about -60%
* = called active by the depositor. A selection follows.

`COc1cc(/C=C/c2nc(-c3ccccc3O)n[nH]2)cc(OC)c1OC` gave aSyn UTR act -117*.
`COc1cc(/C=C(\C#N)c2nc3c(s2)CCCC3)ccc1O` gave aSyn UTR act -158*.
COc1cccc(Nc2ncnc3c2cnn3-c2cccc(C)c2)c1 was read as aSyn UTR act -137*.
Cn1c(SC/C=C/c2ccccc2)nnc1-c1cnccn1 was read as aSyn UTR act -63*.
For CCOC(=O)c1sc(=NC(=O)c2ccc(Cl)s2)n(C)c1C the results were aSyn UTR act -194*.
O=C(/C=C/c1ccccc1)NC(=O)c1ccccc1O was read as aSyn UTR act -157*.
CCOc1ccc(NC(=O)c2cc3ccccc3cc2O)cc1 was read as aSyn UTR act -201*.
O=[N+]([O-])c1ccc(/C=N/N/C(=N/c2ccccn2)c2ccccn2)cc1 was read as aSyn UTR act -125*.
For NS(=O)(=O)c1cccc(NC(=O)CCSc2ccccc2Cl)c1 the results were aSyn UTR act -120*.
CC(C)c1ccc(OCC(=O)N2CCCCCC2)c(Br)c1 was read as aSyn UTR act -132*.
`N#C/C(=C/c1ccco1)c1nc2ccccc2s1` gave aSyn UTR act -282*.
`O=C(Nc1ccc(Cc2ccncc2)cc1)c1ccc([N+](=O)[O-])o1` gave aSyn UTR act -150*.
Screening Brc1c(-c2ccc3c(c2)OCO3)nc2ncccn12 returned aSyn UTR act -84*.
For COc1ccc(C(=O)CSc2nnn(-c3cccc(NC(C)=O)c3)n2)cc1 the results were aSyn UTR act -119*.
S=C(c1ccc(-c2ccccc2Cl)o1)N1CCOCC1 was read as aSyn UTR act -137*.
For COc1ccc(N2C(=O)c3ccccc3NC2c2ccc(OC)c(Cn3cc([N+](=O)[O-])cn3)c2)cc1 (stereo not drawn) the results were aSyn UTR act -87*.
Screening Cc1nc(NC(=O)CCl)sc1C(=O)N(C)C returned aSyn UTR act -70*.
`CN(C)CCN(C(=O)c1ccc2c(c1)OCCO2)c1nc2ccc(Cl)cc2s1` gave aSyn UTR act -159*.
For Cn1nccc1C(=O)Nc1sc2c(c1C#N)CCCC2 the results were aSyn UTR act -100*.
CCOc1ccccc1OCCCOc1ccc(C)cc1Cl was read as aSyn UTR act -111*.
`CCOC(=O)CNC(=O)c1ccc(SCC)cc1` gave aSyn UTR act -91*.
Screening Brc1ccc(C2=Nc3cccc4cccc(c34)N2)o1 returned aSyn UTR act -74*.
For CSc1nc(N)nc(SCC(=O)Nc2cccc(F)c2)c1C#N the results were aSyn UTR act -73*.
`COc1ccccc1OC(=O)Nc1ccc(Cl)cc1` gave aSyn UTR act -83*.
`COc1ccccc1NC(=O)/C=C/c1ccc2c(c1)OCO2` gave aSyn UTR act -167*.
For O=C(Cc1ccccc1[N+](=O)[O-])Nc1ccc2c(c1)OCCO2 the results were aSyn UTR act -100*.
For O=C(CSc1nnc(-c2ccc(C(F)(F)F)cn2)o1)Nc1cccc(Cl)c1 the results were aSyn UTR act -192*.
For O=[N+]([O-])c1ccccc1S(=O)(=O)Oc1ccc(C(=S)N2CCOCC2)cc1 the results were aSyn UTR act -62*.
For CS(=O)(=O)c1ccc2sc(NC(=O)c3cc4ccccc4o3)nc2c1 the results were aSyn UTR act -96*.
O=C(O)c1c(-c2ccc(Cl)cc2)cn2ccccc12 was read as aSyn UTR act -167*.
Screening c1ccc(-n2ncc3c(NCc4ccccn4)ncnc32)cc1 returned aSyn UTR act -69*.
For O=C(CN1CCCCC1)Nc1scc2c1c(=O)oc1ccccc12 the results were aSyn UTR act -134*.
COc1ccc(-c2cc(-c3ccc(OC)c(OC)c3)n[nH]2)c(O)c1 was read as aSyn UTR act -163*.
For COc1ccc2[nH]c(-c3cccc(F)c3)cc(=O)c2c1 the results were aSyn UTR act 63.
Screening O=C(Nc1cccc([N+](=O)[O-])c1)Nc1cccs1 returned aSyn UTR act -110*.
`O=C(O)CCC(=O)Nc1ccccc1C(=O)NCCc1ccccc1` gave aSyn UTR act -78*.
Screening O=C(Nc1ccc(N2CCOCC2)cc1)c1cnccn1 returned aSyn UTR act 67.
`Cc1[nH]nc2nc(SCC(=O)NC3CCCCC3)n(-c3ccc(Br)cc3)c(=N)c12` gave aSyn UTR act 59.
Screening COc1ccc(NC(=S)Nn2cnnc2)cc1OC returned aSyn UTR act -95*.
Screening COc1ccc(C(=O)Nc2ccc(N3CCN(C)CC3)cc2)cc1OC returned aSyn UTR act -82*.
Screening CCCc1nc2oc3c(NCc4ccccn4)ncnc3c2c2c1COC(C)(C)C2 returned aSyn UTR act 53.
`COC(=O)c1ccc(Cn2nc(C)cc2C)cc1` gave aSyn UTR act -71*.
`CN(C)c1ccc(N=Cc2nc(-c3ccccc3)oc2OC(=O)c2ccccc2)cc1` gave aSyn UTR act -115*.
c1ccc2sc(NC3=NCN(CC4CCCO4)CN3)nc2c1 (stereo not drawn) was read as aSyn UTR act -86*.
For O=C(NC1CCCCC1)c1cc(-c2ccccc2Cl)on1 the results were aSyn UTR act -162*.
Screening C=CCOn1c(=O)c(-c2cc3ccccc3o2)[n+]([O-])c2ccccc21 returned aSyn UTR act -144*.
`COC(=O)c1ccccc1NC(=O)c1ccc(-c2ccccc2F)o1` gave aSyn UTR act -129*.
Fc1ccccc1-n1cc(-c2ccccc2)[nH]c1=S was read as aSyn UTR act -100*.
C=CCn1c2ccccc2c(=O)c2cc(C#CC3(O)CCCCC3)ccc21 was read as aSyn UTR act -170*.
`O=C(CCN1C(=O)C2CCCCC2C1=O)Nc1nc(-c2ccccc2)cs1` (stereo not drawn) gave aSyn UTR act -65*.
NS(=O)(=O)c1ccc(NC(=O)/C=C/c2cccc(Cl)c2)cc1 was read as aSyn UTR act -81*.
Screening C/C(=N/NS(=O)(=O)c1ccc(F)cc1)c1ccc(NC(=O)c2ccc(C)o2)cc1 returned aSyn UTR act -72*.
`CN1c2ccccc2Oc2nnc(N3CCN(Cc4ccccc4)CC3)cc21` gave aSyn UTR act -97*.
For Cc1cc(NCc2ccccn2)ccc1Br the results were aSyn UTR act -198*.
`COc1ccccc1-c1ccc(SCc2ccccc2F)nn1` gave aSyn UTR act -74*.
For c1ccc(CCNc2nc(-c3cccnc3)cs2)cc1 the results were aSyn UTR act -129*.
Screening O=[N+]([O-])c1ccc(S(=O)(=O)Nc2cccc(-c3ccc(N4CCOCC4)nn3)c2)cc1 returned aSyn UTR act -83*.
For C=CCOC(=O)c1sc(NC(=O)c2ccco2)nc1C the results were aSyn UTR act -167*.
Screening COc1ccccc1-c1cc(C(=O)Nc2ccc(F)cc2F)no1 returned aSyn UTR act -155*.
For Cc1ccc(/C=N/Nc2ccc(C(=O)O)cc2)o1 the results were aSyn UTR act -70*.
Screening CCOC(=O)/C=C/c1ccc2oc3ccccc3c(=O)c2c1 returned aSyn UTR act -191*.
CSC1=NC(C)(C)C=C(/C=C/c2ccc(Cl)cc2)N1 was read as aSyn UTR act -96*.
CC(C)(C)c1ccc(C(=O)N2CCCCCC2=O)cc1 was read as aSyn UTR act 91.
`Cn1c(=O)n(C)c2cc(S(=O)(=O)Nc3cc(Cl)ccc3O)ccc21` gave aSyn UTR act -72*.
Screening CCOC(=O)c1sc(NC(=O)c2cc3ccccc3o2)nc1C returned aSyn UTR act -113*.
`CCOC(=O)c1sc(NC(=O)C(C)(C)C)cc1C` gave aSyn UTR act -166*.
